Results on 55 compounds are retold here after PubChem BioAssay AID651820 (National Center for Advancing Translational Sciences (NCATS), 2012).

Out of some 340,000 compounds screened, about 12,000 (3.5%) were called active. About 18% were inconclusive and are not listed. Many of the other results were omitted from the sample, so actives are more common in it than they were. More than one record can exist for a structure, and the calls need not agree. Values without a mark were called inactive. Calls come from the whole dose curve; as a rule, active = well fitted inhibition curve with a large enough effect; inconclusive = small, poorly fitted or top-dose-only effect, or another doubt; inactive = no such curve, though single readings can be large or run the other way.
% is set by controls: 0 for no effect and ±100 for the full control effect; potency is the fitted concentration of half-maximal effect.

A short description of this test: qHTS Assay for Inhibitors of Hepatitis C Virus (HCV). To be noted: Huh7.5.1 HCVcc-Cre infection, luciferase reporter, 44 h; series mostly up to 41.8 µM; activity change, negative = inhibition: at the top concentration. The essentials: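 Cells seeded at 1,000/well and cultured 4 h, then compounds added followed by HCVcc-Cre virus (~0.5 moi). After 44 h further culture, luciferase substrate was added, plates held 15 min at room temperature, and luminescence read for 15 sec.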
In general terms: Quantitative high-throughput screening tests each substance at several concentrations.
Turning to `C[C@@H]1CN([C@@H](C)CO)C(=O)c2cccc(NS(=O)(=O)c3ccc(F)cc3)c2O[C@H]1CN(C)C(=O)NC1CCCCC1`, the “activity change, negative = inhibition” value was -10.1%.
As to `Cc1ccc(NC(=O)c2cccc(S(=O)(=O)N3CCCc4ccccc43)c2)nc1`, the Potency is 10 µM (active).
In the case of `CN(C)[C@@H]1C(=O)C(C(N)=O)=C(O)[C@@]2(O)C(=O)C3=C(O)c4c(O)ccc(Cl)c4[C@@H](O)[C@H]3C[C@@H]12`, the Potency was 2.82 µM (active) and the activity change, negative = inhibition is 0.778% [at 8.37 µM].
With `Cc1noc(C)c1S(=O)(=O)N(C)C[C@H]1Oc2c(NC(=O)Nc3ccc4c(c3)OCO4)cccc2C(=O)N([C@H](C)CO)C[C@@H]1C`, the “activity change, negative = inhibition” value was 7.05%.
Take `CC[C@@H]1Cc2cc(O)ccc2C2=C1c1ccc(O)cc1C[C@H]2CC`: the Potency is 3.16 µM (active).
Turning to `COc1ccc(/C=C/C(=O)OCC(=O)NC2CCCCCC2)cc1OC`, the “activity change, negative = inhibition” value is -10.7%.
The same measure, in the same setting: under `CCOC(=O)Cn1c(SC)nc2sc3c(c2c1=O)CC(C)(C)OC3` stands -22%.
Same read-out and setting: under `Cc1ccc(S(=O)(=O)c2ccc(Oc3ccccc3)cc2)cc1` stands -27.1%.
`O=C(NNC(=O)c1cc(S(=O)(=O)N2CCCCC2)ccc1Cl)c1ccccc1O`: the “activity change, negative = inhibition” value was -11.9%.
Still for that read-out and setting: the same measure for `CCCCN1C(N)=NC[C@@H]1Cc1ccccc1`: 14%.
On the same count and under the same terms, under `c1ccc(CSCCc2ccncc2)cc1` stands -1.66%.
As to `Cc1ccc(C)c(NC(=O)C2Cc3ccccc3CN2C(=O)OCc2ccccc2)c1` (stereo unspecified), the Potency is 10 µM (active).
Turning to `CSc1ncc(Cl)c(C(=O)Nc2cc(C)ccc2C)n1`, the “activity change, negative = inhibition” value is 12%.
Same read-out and setting: under `Oc1ccc(N=Cc2c(O)ccc3ccccc23)cc1` stands 12%.
In the case of `O=C1CSc2ccc(C(=O)NCc3ccccn3)cc2N1`, the “activity change, negative = inhibition” value is 28.3%.
As for `COc1ccc(C(C(=O)NC2CCCCC2)N(C(=O)CCl)c2ccccc2Cl)cc1` (stereo unspecified), the Potency is 2.82 µM (active).
On to `c1ccc2sc(NN=C3CCCC3)nc2c1`, for which the “activity change, negative = inhibition” value was -20.9%.
As to `Cc1cc(C(=O)COc2ccccc2Cl)c(C)n1C1CC1`, the “activity change, negative = inhibition” value was -11.2%.
As for `Oc1ccc(/C=N/Nc2ccc(C(F)(F)F)cn2)cc1O`, the Potency was 3.55 µM (active).
Take `CCSc1nnc(NC(=O)c2ccc(C)cc2)s1`: the “activity change, negative = inhibition” value is 13.7%.
The same measure, in the same setting: under `CCOC(=O)c1c(C)nc2c(c1C)c(=O)oc1ccccc12` stands 11.3%.
In the case of `Cc1cc(C(=O)OCC(=O)Nc2c(F)cccc2F)c(C)n1C1CC1`, the “activity change, negative = inhibition” value is 13.6%.
As for `O=c1c2ccccc2nc2n1C(CSCc1cccc(C(F)(F)F)c1)CS2` (stereo unspecified), the Potency is 10 µM (active).
Take `C/C(=N\NC(=O)c1ccccc1F)c1ccccn1`: the Potency is 11.2 µM (active).
As to `COc1ccc(-c2nn(C)c(=O)c3ccccc23)cc1NC(=O)COc1ccccc1`, the Potency was 10 µM (active).
For the compound `COc1ccccc1N(CC(=O)N/N=C(\C)c1ccccc1O)S(=O)(=O)c1ccc(C)cc1`, the Potency was 10 µM (active).
Take `CC1O[C@@H](OC2C(O)C(C)O[C@H](OC(=O)[C@]34CCC(C)(C)C[C@H]3C3=CCC5[C@@]6(C)CC(O)C(O[C@@H]7OC(CO)C(O)[C@@H](O)[C@@H]7O)[C@@](C)(C(=O)O)C6CC[C@@]5(C)[C@]3(CO)CC4)C2O[C@H]2OC(C)[C@@H](O[C@@H]3OCC(O[C@@H]4OC(CO)C(O)[C@H](O)C4O)[C@@H](O)[C@@H]3O)[C@H](O)C2O)C(O)C(O)C1O` (stereo partly specified): the “activity change, negative = inhibition” value is 15.8%.
As for `O=C(CCN1C(=O)c2ccccc2C1=O)NCCCn1ccnc1`, the “activity change, negative = inhibition” value was 21.1%.
Regarding `CCN(CC)S(=O)(=O)c1ccc(N(C)Cc2cccc(OC)c2OC)nc1`, the Potency was 3.98 µM (active).
For `Cc1ccc(Cc2cnc(NC(=O)/C(C#N)=C/c3ccc(-c4cccc([N+](=O)[O-])c4)o3)s2)cc1`, the “activity change, negative = inhibition” value is -8.13%.
Take `Cc1ccc(-c2csc(C(C#N)=C(O)CN3CCN(C(=O)c4ccco4)CC3)n2)cc1`: the “activity change, negative = inhibition” value was 6.31%.
On the same count and under the same terms, the same measure for `CCCCOC(=O)Cn1c(=N)n(CCN(CC)CC)c2ccccc21`: 6.51%; for `Cc1c(O)c(C)c2c(c1O)C(=O)C[C@@H](c1ccccc1)O2`: -1.63%.
In the case of `CC(Sc1nncn1C)C(=O)NCCC1=CCCCC1` (stereo unspecified), the “activity change, negative = inhibition” value was 14.8%.
Same read-out and setting: under `O=C(O)Cc1sc(-c2ccccc2)nc1-c1cccs1` stands 7.27%; under `CN(C)S(=O)(=O)c1ccc(N2CCCC2)c(C(=O)Nc2ccc(Br)cc2F)c1`, -2.12%; under `CC(=O)Nc1ccc(C(=O)NNC(=O)CCCCC(=O)NNC(=O)c2ccc(NC(C)=O)cc2)cc1`, 10.3%.
Same read-out and setting: the same measure for `O=C1c2ccccc2C(=O)N1CCCCCCN1C(=O)c2ccccc2C1=O`: 7.88%.
Take `Cc1ccc(OCC(=O)Nc2ccccc2C(=O)NC2CC2)cc1`: the “activity change, negative = inhibition” value is -22%.
On the same count and under the same terms, under `CCC(C)c1ccc(NC(=O)COC(=O)C2CCCC2)cc1` (stereo unspecified) stands 24.4%.
On to `CN(C)CCN(C(=O)CN1C(=O)c2ccccc2C1=O)c1nc2cc3c(cc2s1)OCCO3`, for which the “activity change, negative = inhibition” value is 12.9%.
On the same count and under the same terms, under `COc1cc2ccccc2cc1C(=O)N1CCOCC1` stands -2.47%.
Same read-out and setting: under `Cc1cc(C)n2nc(C(=O)OC(C)C(=O)c3cc(C)c(C)cc3C)nc2n1` (stereo unspecified) stands 3.37%; under `CN(CC(=O)NCc1cccnc1)S(=O)(=O)c1cc(Cl)ccc1Cl`, -1.4%.
`O=C(COC(=O)CCOc1ccccc1)Nc1cc(S(=O)(=O)N2CCCCC2)ccc1Cl`: the “activity change, negative = inhibition” value was 22.5%.
The same measure, in the same setting: the same measure for `Cc1cccc(-n2ncc3c(=O)[nH]c(SCC(=O)Nc4cc(C)on4)nc32)c1`: 0.218%; for `CN(CC(=O)Nc1ccc(F)c(F)c1F)C(=O)C1CC(=O)N(C2CCCC2)C1` (stereo unspecified): 8.33%.
For the compound `O=C(NCCCN1CCOCC1)c1ccc2c(c1)N(Cc1cccc(F)c1)C(=O)c1ccccc1S2`, the “activity change, negative = inhibition” value was -10.1%.
Same read-out and setting: under `Cc1csc(SCC(=O)Nc2sccc2C#N)n1` stands -12.8%.
The same measure, in the same setting: the same measure for `O=C(OCC(=O)N1CCCCCC1)c1ccc(Br)c(S(=O)(=O)N2CCOCC2)c1`: -0.643%; for `CCCN(CC1CC1)C(=O)COC(=O)c1ccc(C)cc1O`: -14.8%; for `COC(=O)Cc1nc2c(N)nc(N)nc2[nH]c1=O`: 5.65%.
`Cc1ccccc1NC(=O)Cn1c(=O)n(CC2CCCO2)c(=O)c2ccccc21` (stereo unspecified): the “activity change, negative = inhibition” value is 14.2%.
Same read-out and setting: under `CCCCn1c(N)c(N(CC(C)C)C(=O)CN(C)S(=O)(=O)c2ccc(F)cc2)c(=O)[nH]c1=O` stands 2.2%.
On the same count and under the same terms, under `O=C(COC(=O)/C=C/c1ccc(OC(F)F)cc1)NC1CCCCC1` stands 7.61%.
